Drawing on PubChem BioAssay (NCATS), this text covers Potency for 36 compounds.

Each structure is given as a SMILES string. Inconclusive results are not listed. The source made the active and inactive calls. Calls come from the whole dose curve; as a rule, active = well fitted inhibition curve with a large enough effect; inconclusive = small, poorly fitted or top-dose-only effect; inactive = flat fitted curve, though single readings scatter.

Common to all, as to assay: qHTS profiling for inhibitors of Plasmodium falciparum proliferation (AID 504749); note: nearly all actives have a fitted effect of over 60% in size
Settings in all cases: P. falciparum in erythrocytes, SYBR Green DNA, 72 h; series mostly up to 28.7 µM
A general note: qHTS replaces the single test concentration by a dilution series.

The test system of one assay is CP266. A digest of the protocol: (§1)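 Fluorescence of SYBR Green-bound parasite DNA, read at 485/535 nm, served as the growth measure. Infected erythrocytes were cultured with compound 72 h; artemisinin (0.29 uM) and DMSO wells defined the normalization range.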
Another assay relates to CP269. In a few lines:
as §1

In another assay the test system is CP291. In a few lines:
as §1

The test system of a further assay is CP305. In a few lines: as §1
A further assay has as its system CP315. In a few lines: as §1
A further assay relates to CP268. In a few lines: as §1
The test system of a further assay is CP325. In a few lines: as §1
The subject of another assay is CP329. In a few lines: as §1
The next assay concerns CP286. A digest of the protocol: as §1
A further assay relates to CP297. A digest of the protocol:
as §1
Potency is the fitted concentration of half-maximal effect.

As to `CC(C)(C)NC[C@H](O)COc1nsnc1N1CCOCC1`, the Potency result in the assay with CP266 and with CP315 was “inactive” each time. Besides, the Potency with CP269 is 15.1 µM (active); in the assay with CP291, 13.5 µM (active); in the assay with CP305, 15.1 µM (active).

On to `O=C(NC1CCN(CCc2c[nH]c3ccccc23)CC1)c1ccccc1`, for which the Potency result with CP266, in the assay with CP268, with CP269, in the assay with CP291, in the assay with CP305 and in the assay with CP315 was “inactive” each time. Also, the Potency entry in the assay with CP325 and in the assay with CP329 was “inactive” each time.

For `C/C=C/C=N/NC(=O)c1ccncc1`, the Potency result with CP266, with CP268, in the assay on CP269, in the assay on CP286, in the assay on CP291 and in the assay on CP305 was “inactive” in each case. In addition, the Potency result with CP315, with CP325 and in the assay with CP329 was “inactive” throughout.

Regarding `COc1ccc(C(Cl)=C(c2ccc(OC)cc2)c2ccc(OC)cc2)cc1`, the Potency result in the assay on CP266, with CP269, with CP291, in the assay on CP297, with CP315 and in the assay with CP325 was “inactive” in each case. For the same compound, the Potency result in the assay on CP329 is “inactive”.

In the case of `CC(C)NCC(O)c1ccc2ccccc2c1` (stereo unspecified), the Potency entry in the assay with CP266 and in the assay on CP329 was “inactive” in each case. For the same compound, the Potency with CP286 was 11.2 µM (active).

Turning to `CC(C)(C)CC(C)(C)c1ccc(O)c(-n2nc3ccccc3n2)c1`, the Potency entry with CP266, in the assay with CP268, with CP269, in the assay with CP291, in the assay with CP297 and in the assay with CP305 was “inactive” throughout. Besides, the Potency result in the assay with CP315, with CP325 and in the assay with CP329 was “inactive” each time.

On to `CCN(CC)CCNC(=O)c1cc(Br)c(N)cc1OC`, for which the Potency result with CP266, in the assay on CP268, in the assay with CP269, in the assay on CP286, in the assay on CP291 and in the assay on CP305 was “inactive” in each case. Further, the Potency result in the assay with CP315, with CP325 and in the assay with CP329 was “inactive” in each case.

For the compound `CN1CCN(C2=Nc3ccccc3Sc3ccc(Cl)cc32)CC1`, the Potency result with CP266, in the assay with CP268, with CP305, in the assay on CP315, in the assay on CP325 and in the assay on CP329 was “inactive” in each case.

For the compound `CCCCCCCCNC(C)C(O)c1ccc(SC(C)C)cc1` (stereo unspecified), the Potency in the assay with CP266 was 1.69 µM (active); with CP268, 1.51 µM (active); with CP269 it was 1.51 µM (active); with CP286 it was 1 µM (active); in the assay on CP291, 1.9 µM (active); in the assay on CP305 it was 2.69 µM (active). Besides, the Potency in the assay on CP315, with CP325 and with CP329 was 3.01 µM (active) each time.

Take `COc1ccc(CCN(C)CCCN2CCc3cc(OC)c(OC)cc3CC2=O)cc1OC`: the Potency result in the assay with CP266, with CP268, in the assay with CP269, in the assay on CP286, in the assay with CP291 and in the assay with CP305 was “inactive” in each case. In addition, the Potency result in the assay with CP315, with CP325 and in the assay on CP329 was “inactive” in each case.

For the compound `CN(C)CCC[C@@]1(c2ccc(F)cc2)OCc2cc(C#N)ccc21`, the Potency entry with CP266, in the assay with CP268, in the assay with CP286, with CP291, with CP305 and in the assay on CP325 was “inactive” each time. In addition, in the assay with CP329, the Potency result was “inactive”.

On to `CNCCc1ccccn1`, for which the Potency result in the assay on CP266, with CP268, with CP269, in the assay with CP286, in the assay on CP291 and with CP305 was “inactive” throughout. The Potency result in the assay on CP315, in the assay on CP325 and in the assay with CP329 was “inactive” in each case.

Consider `O=C1C(O)=C(O)C(=O)C(O)=C1O`, for which the Potency entry in the assay on CP266, in the assay with CP268, in the assay with CP269, in the assay with CP291, in the assay with CP305 and with CP315 was “inactive” in each case. The Potency entry in the assay on CP325 and in the assay on CP329 was “inactive” each time.

`NCc1ccccc1Sc1ccccc1CO`: the Potency entry with CP266, in the assay with CP269, in the assay with CP286, in the assay on CP291, in the assay with CP305 and in the assay with CP315 was “inactive” in each case. Further, the Potency entry in the assay on CP325 and in the assay on CP329 was “inactive” throughout.

As for `NC(=O)C1(N2CCCCC2)CCN(CCCC(=O)c2ccc(F)cc2)CC1`, the Potency result with CP266, in the assay on CP268, in the assay with CP269, in the assay on CP286, in the assay on CP315 and in the assay with CP325 was “inactive” throughout. Besides, the Potency entry with CP329 was “inactive”.

As to `CN(Cc1ccc(C(C)(C)C)cc1)Cc1cccc2ccccc12`, the Potency entry in the assay with CP266, in the assay on CP268, in the assay on CP269, in the assay with CP291, with CP297 and in the assay on CP305 was “inactive” throughout. The Potency entry with CP315, with CP325 and in the assay on CP329 was “inactive” throughout.

In the case of `CCCCCCCCCCCCCC(=O)OC(C)C`, the Potency entry in the assay on CP266, with CP268, in the assay with CP269, in the assay with CP286, with CP291 and in the assay with CP305 was “inactive” throughout. Also, the Potency result in the assay with CP315, in the assay with CP325 and with CP329 was “inactive” each time.

For `O=C(CN1CCN(Cc2ccc3c(c2)OCO3)CC1)N1c2ccccc2Sc2ccccc21`, in the assay with CP266, the Potency entry was “inactive”. The Potency in the assay on CP286 is 10 µM (active).

Take `OC(C#CCN1CCCC1)(c1ccccc1)c1ccccc1`: the Potency entry with CP266 and in the assay with CP315 was “inactive” throughout. Moreover, the Potency with CP297 is 12 µM (active).

Turning to `CN1CCc2cccc3c2[C@H]1Cc1ccc(O)c(O)c1-3`, the Potency in the assay with CP266 is 8.49 µM (active); in the assay on CP269, 16.9 µM (active); in the assay on CP286 it was 6.31 µM (active).

For the compound `CN(C)CCN1C(=O)c2ccccc2N(C)c2ccccc21`, the Potency entry in the assay with CP266, in the assay with CP315 and with CP329 was “inactive” each time. In the assay with CP297, the Potency is 13.5 µM (active).

For the compound `O=[N+]([O-])c1cccc(S(=O)(=O)NCCNS(=O)(=O)c2cccc([N+](=O)[O-])c2)c1`, the Potency entry with CP266, in the assay with CP291, in the assay with CP297, in the assay on CP315, in the assay with CP325 and with CP329 was “inactive” each time.

Take `CC(=O)N[C@@H](CCC(=O)O)C(=O)O`: the Potency entry in the assay with CP266, with CP268, in the assay on CP269, in the assay with CP286, in the assay with CP297 and with CP305 was “inactive” in each case. The Potency entry in the assay on CP315, with CP325 and in the assay on CP329 was “inactive” throughout.

Take `CN1CCC(OC(c2ccccc2)c2ccccc2)CC1`: the Potency entry in the assay with CP266, with CP297 and in the assay with CP315 was “inactive” each time.

`CC1(COc2ccc(CC3SC(=O)NC3=O)cc2)CCCCC1` (stereo unspecified): the Potency entry in the assay on CP266, in the assay on CP268, with CP269, in the assay on CP286, in the assay on CP291 and with CP305 was “inactive” in each case. Also, the Potency entry in the assay on CP315, in the assay on CP325 and with CP329 was “inactive” in each case.

Regarding `Cc1ccc(-c2ncc(Cl)cc2-c2ccc(S(C)(=O)=O)cc2)cn1`, the Potency result in the assay on CP266, in the assay with CP286, in the assay with CP291, with CP297, in the assay on CP305 and in the assay on CP315 was “inactive” each time. In addition, the Potency result with CP325 and with CP329 was “inactive” throughout.

Take `C#C[C@]1(O)CC[C@H]2[C@@H]3CCC4=Cc5oncc5C[C@]4(C)[C@H]3CC[C@@]21C`: the Potency result with CP266, in the assay with CP268, in the assay on CP269, with CP286, in the assay with CP291 and in the assay on CP305 was “inactive” throughout. Besides, the Potency entry with CP315, in the assay with CP325 and in the assay with CP329 was “inactive” in each case.

In the case of `Oc1ccc(Cl)cc1Cc1cc(Cl)ccc1O`, the Potency entry with CP266, in the assay on CP268, in the assay with CP269, in the assay with CP286, in the assay on CP297 and in the assay with CP305 was “inactive” each time. In addition, the Potency entry in the assay on CP315 and in the assay with CP329 was “inactive” in each case.

For the compound `COc1cc(O)c(C(=O)c2ccccc2)cc1S(=O)(=O)O`, the Potency result in the assay on CP266, with CP268, in the assay on CP286, with CP291, in the assay with CP297 and in the assay with CP315 was “inactive” in each case. Besides, the Potency entry in the assay on CP325 and in the assay on CP329 was “inactive” throughout.

Take `OC[C@H]1O[C@@H]2O[C@H]3[C@H](O)[C@@H](O)[C@@H](O[C@H]4[C@H](O)[C@@H](O)[C@@H](O[C@H]5[C@H](O)[C@@H](O)[C@@H](O[C@H]6[C@H](O)[C@@H](O)[C@@H](O[C@H]7[C@H](O)[C@@H](O)[C@@H](O[C@H]8[C@H](O)[C@@H](O)[C@@H](O[C@H]1[C@H](O)[C@H]2O)O[C@@H]8CO)O[C@@H]7CO)O[C@@H]6CO)O[C@@H]5CO)O[C@@H]4CO)O[C@@H]3CO`: the Potency entry with CP266, in the assay with CP268, with CP269, in the assay on CP286, with CP291 and in the assay on CP305 was “inactive” each time. Further, the Potency entry in the assay with CP315, in the assay on CP325 and with CP329 was “inactive” throughout.

Consider `Cc1cc(CC(=O)O)c(C)n1-c1ccc(Cl)cc1`, for which the Potency result with CP266, in the assay with CP268, in the assay with CP269, in the assay with CP286, in the assay with CP291 and with CP305 was “inactive” in each case. Besides, the Potency entry in the assay on CP315, in the assay on CP325 and with CP329 was “inactive” each time.

Regarding `CCOc1ccccc1C(N)=O`, the Potency entry in the assay on CP266, in the assay on CP268, in the assay on CP269, in the assay with CP286, in the assay on CP297 and with CP305 was “inactive” each time. In addition, the Potency result with CP315, with CP325 and in the assay on CP329 was “inactive” in each case.

`Cc1cc2c(OCC(CNC(C)(C)C)OC(=O)c3ccccc3)cccc2[nH]1` (stereo unspecified): the Potency entry in the assay on CP266, in the assay on CP315, in the assay with CP325 and in the assay with CP329 was “inactive” throughout. Also, the Potency in the assay on CP286 was 8.91 µM (active).

For the compound `CC[N+](C)(CC)CCOC(=O)C(O)(c1ccccc1)C1CCCCC1` (stereo unspecified), the Potency entry in the assay with CP266, in the assay with CP268, with CP269, with CP315, with CP325 and in the assay with CP329 was “inactive” each time.

For the compound `NCCNc1cccc2ccccc12`, the Potency entry in the assay with CP266, in the assay on CP268, with CP269, in the assay on CP286, in the assay on CP291 and with CP305 was “inactive” throughout. In addition, the Potency entry in the assay on CP315, in the assay on CP325 and with CP329 was “inactive” each time.

Consider `CN1CCN(c2c(F)cc3c(=O)c(C(=O)O)cn4c3c2SCC4)CC1`, for which the Potency result in the assay with CP266 was “inactive”.
